Experimental data taken from PubChem BioAssay (EPA / NIEHS).
Active and inactive are the calls of the source. The calls were made as follows: active = hit-call score of the fitted dose curve at least 0.9, where 1 is the maximum; inactive = score below 0.9.

Tests used:
[1] = ATG_ISRE_CIS: Attagene CIS-FACTORIAL HepG2 Assay for human Interferon Regulatory Factor 1 (IRF1) binding to an Interferon-Stimulated Response Element (ISRE) (AID 2282948); conditions: HepG2 ISRE cis-reporter (Attagene), mRNA transcription readout; actives raise or lower the signal
Method in brief: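 Quantitation relies on labelled RT-PCR fragments separated by capillary electrophoresis. Human HepG2 cells bearing cis-promoter reporter constructs were treated 24 h; DMSO served as baseline for bidirectional fitting.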

[2] = ATG_M_32_CIS: Attagene CIS-FACTORIAL HepG2 Assay for M32 Transcription Factor (Internal Marker) (AID 2282949); conditions: HepG2 Attagene cis-factorial M32 reporter, mRNA; actives raise or lower the signal;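 also: background control marker of the multiplexed CIS panel rather than a real target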
Method in brief: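 Fluorescent capillary electrophoresis peaks of HpaI-digested, FAM-labelled RT-PCR reporter products give the signal. Source: transiently transfected human liver HepG2 cells, 24 h after chemical dosing; bidirectional fitting against DMSO.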

[3] = ATG_M_06_CIS: Attagene CIS-FACTORIAL HepG2 Assay for M06 Transcription Factor (Internal Marker) (AID 2282950); conditions: HepG2 Attagene CIS-FACTORIAL M06 internal marker reporter; actives raise or lower the signal
Method in brief: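 One of many multiplexed endpoints: HepG2 reporter mRNA after 24 h dosing, detected by RT-PCR and capillary electrophoresis fluorescence; gain or loss of signal analysed against DMSO.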

[4] = target: Hypoxia-inducible factor 1-alpha (Homo sapiens) (UniProt Q16665); assay: ATG_HIF1a_CIS: Attagene CIS-FACTORIAL HepG2 Assay for human Hypoxia Inducible Factor 1 (HIF1A) (AID 2282951); conditions: HepG2 Attagene cis-factorial HIF1a reporter transcription; actives raise or lower the signal
Method in brief: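 Dosed 24 h, transfected HepG2 cells yielded total RNA whose reporter transcripts were RT-PCR-amplified and sized by capillary electrophoresis using fluorescent labelling; DMSO defined baseline, with gain and loss of signal both fitted.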

[5] = target: Hepatocyte nuclear factor 6 (Homo sapiens) (UniProt Q9UBC0); assay: ATG_HNF6_CIS: Attagene CIS-FACTORIAL HepG2 Assay for human Hepatocyte Nuclear Factor 6 (HNF6) (AID 2282952); conditions: HepG2 Attagene cis-factorial HNF6 reporter transcription; actives raise or lower the signal
Method in brief: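 HepG2 cells transiently transfected with cis-element-driven multiplexed reporter units measuring endogenous transcription factor activity. After 24 h exposure, reporter mRNA quantified by RT-PCR, FAM-labelled fragments and capillary electrophoresis; bidirectional fitting versus DMSO.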

[6] = target: Heat shock factor protein 1 (Homo sapiens) (UniProt Q00613); assay: ATG_HSE_CIS: Attagene CIS-FACTORIAL HepG2 Assay for human Heat Shock Transcription Factor 1 (HSE) (AID 2282953); conditions: HepG2 HSE cis-reporter, Attagene RNA transcription; actives raise or lower the signal
Method in brief: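 Using HepG2 with transfected cis-driven reporter constructs, compound effects on endogenous factor activity are scored as reporter mRNA change at 24 h. Detection: RT-PCR, HpaI digestion, capillary electrophoresis; bidirectional fitting to DMSO.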

[7] = ATG_MRE_CIS: Attagene CIS-FACTORIAL HepG2 Assay for human Metal Responsive Element (MRE) (AID 2282954); conditions: HepG2 MRE cis-reporter transcription, Attagene multiplex; actives raise or lower the signal
Method in brief: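 Transient MRTU transfection of HepG2 (FuGene 6); 24 h dosing; total RNA → oligo(dT) RT, PCR, 6-FAM primer extension, HpaI cut, CE. Bidirectional fit vs DMSO.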

[8] = ATG_PBREM_CIS: Attagene CIS-FACTORIAL HepG2 Assay for human Phenobarbital-responsive Enhancer Module (PBREM) (AID 2282955); conditions: HepG2 PBREM cis-reporter, Attagene multiplexed transcription; actives raise or lower the signal
Method in brief: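 Transfected liver-derived HepG2 cells exposed 24 h; PBREM reporter transcript quantified via RT-PCR and capillary electrophoresis, with activity in either direction referenced to DMSO.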

[9] = target: Paired box protein Pax-6 (Homo sapiens) (UniProt P26367); assay: ATG_Pax6_CIS: Attagene CIS-FACTORIAL HepG2 Assay for human Paired Box 6 (PAX6) (AID 2282956); conditions: HepG2 CIS-FACTORIAL PAX6 reporter transcription, RNA readout; actives raise or lower the signal
Method in brief: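 After twenty-four hours of chemical exposure, transfected HepG2 cells are harvested for RNA. Cis-promoter reporter transcripts are amplified, fluorescently labelled and sized by capillary electrophoresis, with gain and loss of signal scored against DMSO.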

[10] = ATG_PXRE_CIS: Attagene CIS-FACTORIAL HepG2 Assay for human Pregnane X Receptor Element (PXRE) (AID 2282957); conditions: HepG2 Attagene CIS-FACTORIAL PXRE reporter, mRNA; actives raise or lower the signal
Method in brief: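 HepG2 cells transiently transfected with cis-element-driven multiplexed reporter units; after 24 h chemical exposure, reporter mRNA measured by RT-PCR, 6-FAM labelling, HpaI digestion and capillary electrophoresis. Bidirectional fitting relative to DMSO.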

[11] = ATG_PPRE_CIS: Attagene CIS-FACTORIAL HepG2 Assay for human Peroxisome Proliferator-activated Response Element (PPRE) (AID 2282958); conditions: HepG2 PPRE cis-element reporter, Attagene transcription factor profiling; actives raise or lower the signal
Method in brief: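 Measured endpoint: PPRE-controlled reporter mRNA, detected by RT-PCR and capillary electrophoresis fluorescence, from transiently transfected HepG2 cells 24 h after dosing. Curves fitted in both directions using DMSO baseline.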

[12] = ATG_RORE_CIS: Attagene CIS-FACTORIAL HepG2 Assay for human RAR-related Orphan Receptor Element (RORE) (AID 2282959); conditions: HepG2 Attagene cis-factorial RORE reporter, mRNA; actives raise or lower the signal
Method in brief: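 Transiently transfected HepG2 reporter cells were treated 24 h. Reporter transcripts were detected by RT-PCR and capillary electrophoresis, with bidirectional fitting against DMSO.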

[13] = ATG_Sox_CIS: Attagene CIS-FACTORIAL HepG2 Assay for human SRY-box transcription factor (SOX) (AID 2282960); conditions: HepG2 Attagene cis-factorial SOX reporter, mRNA; actives raise or lower the signal
Method in brief: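 Gain- or loss-of-signal endpoint, fitted bidirectionally with DMSO as negative control. Based on reporter mRNA from transfected HepG2 cells harvested 24 h post-treatment and quantified via RT-PCR and capillary electrophoresis.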

[14] = target: Transcription factor Sp1 (Homo sapiens) (UniProt P08047); assay: ATG_Sp1_CIS: Attagene CIS-FACTORIAL HepG2 Assay for human Specificity Protein 1 (Sp1) (AID 2282961); conditions: HepG2 Sp1 cis-reporter transcription, actives raise or lower the signal
Method in brief: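 Endpoint reflects endogenous Sp1 transcriptional activity, not an exogenous fusion protein: HepG2 cells with transfected cis-regulated reporters, 24 h dosing, RT-PCR/capillary electrophoresis mRNA read-out, DMSO-normalised bidirectional fit.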

[15] = ATG_SREBP_CIS: Attagene CIS-FACTORIAL HepG2 Assay for human Sterol Regulatory Element Binding (SREBP) (AID 2282962); conditions: HepG2 Attagene cis-factorial SREBP reporter, mRNA; actives raise or lower the signal
Method in brief: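 Twenty-four hours after chemical dosing of transfected HepG2 cultures, reporter RNA was converted to cDNA, amplified, end-labelled with 6-FAM and resolved by capillary electrophoresis. Responses were fitted relative to DMSO.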

[16] = target: Signal transducer and activator of transcription 3 (Homo sapiens) (UniProt P40763); assay: ATG_STAT3_CIS: Attagene CIS-FACTORIAL HepG2 Assay for human Signal Transducer and Activator of Transcription 3 (STAT3) (AID 2282963); conditions: HepG2, Attagene cis-factorial STAT3 reporter transcription; actives raise or lower the signal
Method in brief: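 Endogenous STAT3-responsive cis-element activity was read in transiently transfected HepG2 cells after 24 h treatment. Reporter transcripts were quantified via RT-PCR and capillary electrophoresis, with DMSO as negative control and bidirectional curve fitting.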

[17] = ATG_TA_CIS: Attagene CIS-FACTORIAL HepG2 Assay for human TA Basal Promoter (AID 2282964); conditions: HepG2 Attagene CIS-factorial TA basal promoter reporter; actives raise or lower the signal
Method in brief: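 Transient MRTU transfection of HepG2 preceded 24 h compound exposure. Reporter mRNA levels were then read by RT-PCR with capillary electrophoresis, and this background-control endpoint was fitted bidirectionally to DMSO.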

[18] = ATG_TCF_b_cat_CIS: Attagene CIS-FACTORIAL HepG2 Assay for human T-Cell-Factor with beta-catenin (TCF/b-cat) (AID 2282965); conditions: HepG2 TCF/beta-catenin cis-reporter transcription, actives raise or lower the signal
Method in brief: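 Endogenous TCF/LEF activity read as reporter transcript level via RT-PCR and capillary electrophoresis fluorescence in transfected HepG2, 24 h exposure; gain or loss of signal fitted against DMSO controls.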

[19] = ATG_TAL_CIS: Attagene CIS-FACTORIAL HepG2 Assay for human TAL Basal Promoter (AID 2282966); conditions: HepG2 Attagene cis-factorial TAL promoter reporter; actives raise or lower the signal;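 also: background control endpoint measuring basal TAL promoter reporter mRNA not a specific factor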
Method in brief: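 HepG2 cells transiently transfected with multiplexed cis-promoter reporter units, dosed 24 h. Reporter mRNA quantified by RT-PCR, 6-FAM labelling, HpaI digestion and capillary electrophoresis; TAL basal promoter serves as background control, fitted bidirectionally versus DMSO.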

[20] = ATG_TGFb_CIS: Attagene CIS-FACTORIAL HepG2 Assay for human Transforming Growth Factor (TGF) (AID 2282967); conditions: HepG2 Attagene CIS TGFb reporter, mRNA transcription; actives raise or lower the signal
Method in brief: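 After a 24-hour incubation with compound, transfected HepG2 cells were lysed for RNA; reporter cDNA was amplified, fluorescently end-labeled and separated by CE. DMSO served as baseline for bidirectional fits.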

Sequence of Heat shock factor protein 1 (Homo sapiens) (Q00613 whole entry, looked up): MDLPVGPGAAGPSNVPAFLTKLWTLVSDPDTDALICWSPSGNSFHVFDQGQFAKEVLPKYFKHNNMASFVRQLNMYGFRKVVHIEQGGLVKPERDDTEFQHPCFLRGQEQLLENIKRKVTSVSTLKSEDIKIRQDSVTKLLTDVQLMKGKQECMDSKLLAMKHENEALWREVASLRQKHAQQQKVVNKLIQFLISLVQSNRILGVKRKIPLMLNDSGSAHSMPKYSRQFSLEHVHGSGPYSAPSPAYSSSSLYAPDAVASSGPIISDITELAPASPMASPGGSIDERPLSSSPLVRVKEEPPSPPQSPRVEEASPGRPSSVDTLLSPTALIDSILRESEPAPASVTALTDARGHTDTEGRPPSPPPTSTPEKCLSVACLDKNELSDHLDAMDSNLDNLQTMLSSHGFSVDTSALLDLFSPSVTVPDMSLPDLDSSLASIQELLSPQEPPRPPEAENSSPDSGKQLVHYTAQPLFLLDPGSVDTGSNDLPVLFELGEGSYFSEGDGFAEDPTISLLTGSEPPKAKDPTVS
Sequence of Paired box protein Pax-6 (Homo sapiens) (P26367 whole entry, looked up): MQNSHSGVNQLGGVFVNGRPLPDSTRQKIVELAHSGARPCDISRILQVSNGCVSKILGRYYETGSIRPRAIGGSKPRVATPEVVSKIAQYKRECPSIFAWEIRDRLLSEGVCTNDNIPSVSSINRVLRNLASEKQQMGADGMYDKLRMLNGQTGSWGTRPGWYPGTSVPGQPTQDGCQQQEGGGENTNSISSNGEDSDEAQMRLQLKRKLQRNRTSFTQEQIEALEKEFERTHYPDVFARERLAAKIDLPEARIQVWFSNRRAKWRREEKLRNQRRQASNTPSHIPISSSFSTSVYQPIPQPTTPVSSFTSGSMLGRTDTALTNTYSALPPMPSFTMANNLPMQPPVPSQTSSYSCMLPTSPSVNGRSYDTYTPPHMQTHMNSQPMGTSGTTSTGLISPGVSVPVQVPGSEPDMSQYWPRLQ
Sequence of Hepatocyte nuclear factor 6 (Homo sapiens) (Q9UBC0 whole entry, looked up, the tested form may be a part): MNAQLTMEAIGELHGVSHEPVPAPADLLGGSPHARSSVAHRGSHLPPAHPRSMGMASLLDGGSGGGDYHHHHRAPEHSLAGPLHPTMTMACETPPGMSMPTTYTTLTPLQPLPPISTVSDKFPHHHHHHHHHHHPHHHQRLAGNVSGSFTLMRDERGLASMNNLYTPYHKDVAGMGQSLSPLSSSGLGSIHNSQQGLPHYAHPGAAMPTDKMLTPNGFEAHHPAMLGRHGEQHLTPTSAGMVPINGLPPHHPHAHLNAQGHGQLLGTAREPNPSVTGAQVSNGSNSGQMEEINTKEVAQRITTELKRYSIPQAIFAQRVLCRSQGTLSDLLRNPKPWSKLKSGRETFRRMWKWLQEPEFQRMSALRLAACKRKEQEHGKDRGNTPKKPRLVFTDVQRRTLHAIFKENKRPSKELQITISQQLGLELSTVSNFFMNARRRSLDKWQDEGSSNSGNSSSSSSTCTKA
Sequence of Signal transducer and activator of transcription 3 (Homo sapiens) (P40763 whole entry, looked up): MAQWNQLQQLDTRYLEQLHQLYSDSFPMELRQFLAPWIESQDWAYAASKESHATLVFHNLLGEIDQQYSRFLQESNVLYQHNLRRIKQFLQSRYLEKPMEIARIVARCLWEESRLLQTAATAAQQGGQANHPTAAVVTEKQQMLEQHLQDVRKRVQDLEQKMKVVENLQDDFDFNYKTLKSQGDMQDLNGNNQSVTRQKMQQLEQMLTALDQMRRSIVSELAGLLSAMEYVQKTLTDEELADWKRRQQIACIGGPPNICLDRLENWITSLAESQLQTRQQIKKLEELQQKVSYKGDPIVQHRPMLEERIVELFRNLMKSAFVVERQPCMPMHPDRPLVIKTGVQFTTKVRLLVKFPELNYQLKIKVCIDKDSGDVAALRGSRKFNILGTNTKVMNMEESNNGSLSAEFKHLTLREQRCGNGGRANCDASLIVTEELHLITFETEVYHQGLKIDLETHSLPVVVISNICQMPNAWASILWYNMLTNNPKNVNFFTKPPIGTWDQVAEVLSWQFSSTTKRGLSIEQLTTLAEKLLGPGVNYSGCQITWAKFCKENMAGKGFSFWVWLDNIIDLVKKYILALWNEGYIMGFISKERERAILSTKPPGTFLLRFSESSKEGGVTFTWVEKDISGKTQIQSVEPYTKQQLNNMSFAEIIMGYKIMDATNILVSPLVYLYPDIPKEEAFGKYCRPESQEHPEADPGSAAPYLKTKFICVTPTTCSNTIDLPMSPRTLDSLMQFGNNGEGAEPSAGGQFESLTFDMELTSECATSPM
Sequence of Hypoxia-inducible factor 1-alpha (Homo sapiens) (Q16665 whole entry, looked up): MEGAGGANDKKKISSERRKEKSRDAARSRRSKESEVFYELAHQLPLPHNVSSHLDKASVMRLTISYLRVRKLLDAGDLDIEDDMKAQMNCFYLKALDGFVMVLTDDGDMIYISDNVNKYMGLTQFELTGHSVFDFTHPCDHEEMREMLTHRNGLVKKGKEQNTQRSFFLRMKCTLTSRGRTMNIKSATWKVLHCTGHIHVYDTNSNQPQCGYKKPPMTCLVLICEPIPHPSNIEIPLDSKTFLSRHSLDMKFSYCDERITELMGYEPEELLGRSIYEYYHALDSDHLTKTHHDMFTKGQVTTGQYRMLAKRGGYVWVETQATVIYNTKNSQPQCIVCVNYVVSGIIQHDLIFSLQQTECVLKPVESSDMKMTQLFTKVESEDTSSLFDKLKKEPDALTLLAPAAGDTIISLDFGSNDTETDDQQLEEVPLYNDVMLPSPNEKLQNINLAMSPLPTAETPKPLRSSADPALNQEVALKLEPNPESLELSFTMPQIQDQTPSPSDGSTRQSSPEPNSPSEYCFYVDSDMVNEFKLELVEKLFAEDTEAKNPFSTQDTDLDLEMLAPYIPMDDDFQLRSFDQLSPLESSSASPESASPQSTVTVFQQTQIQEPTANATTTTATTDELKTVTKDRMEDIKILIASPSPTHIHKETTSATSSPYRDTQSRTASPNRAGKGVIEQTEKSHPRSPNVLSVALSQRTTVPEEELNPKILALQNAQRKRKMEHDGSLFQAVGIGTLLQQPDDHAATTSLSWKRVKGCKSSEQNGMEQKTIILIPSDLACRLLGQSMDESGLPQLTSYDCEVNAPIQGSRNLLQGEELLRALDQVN
Sequence of Transcription factor Sp1 (Homo sapiens) (P08047 whole entry, looked up, the tested form may be a part): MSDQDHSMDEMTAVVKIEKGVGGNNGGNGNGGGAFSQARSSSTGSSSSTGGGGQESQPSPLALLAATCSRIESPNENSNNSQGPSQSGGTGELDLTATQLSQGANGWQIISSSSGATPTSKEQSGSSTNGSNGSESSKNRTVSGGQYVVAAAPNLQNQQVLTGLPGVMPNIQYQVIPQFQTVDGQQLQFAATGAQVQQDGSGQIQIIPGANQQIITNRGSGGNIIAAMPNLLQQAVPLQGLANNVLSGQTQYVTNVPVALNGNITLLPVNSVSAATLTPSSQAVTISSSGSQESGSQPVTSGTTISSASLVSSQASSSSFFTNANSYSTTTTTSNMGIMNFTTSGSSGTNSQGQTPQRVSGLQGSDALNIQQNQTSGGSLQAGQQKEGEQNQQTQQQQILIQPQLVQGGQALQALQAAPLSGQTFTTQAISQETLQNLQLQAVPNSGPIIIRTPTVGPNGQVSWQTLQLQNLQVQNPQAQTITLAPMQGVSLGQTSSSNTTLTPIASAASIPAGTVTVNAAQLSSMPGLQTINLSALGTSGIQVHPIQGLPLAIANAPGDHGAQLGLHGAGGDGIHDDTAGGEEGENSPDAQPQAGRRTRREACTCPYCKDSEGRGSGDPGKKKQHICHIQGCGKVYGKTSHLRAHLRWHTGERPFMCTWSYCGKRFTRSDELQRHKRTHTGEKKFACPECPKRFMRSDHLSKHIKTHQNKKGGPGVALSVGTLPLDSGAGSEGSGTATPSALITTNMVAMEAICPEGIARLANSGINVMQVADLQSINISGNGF

O=C(O)CN(CCCN(CC(=O)O)CC(=O)O)CC(=O)O
outcome [1]: inactive
outcome [2]: inactive
outcome [3]: inactive
outcome [4]: inactive
outcome [5]: inactive
outcome [6]: inactive
outcome [7]: inactive
outcome [8]: inactive
outcome [9]: inactive
outcome [10]: inactive
outcome [11]: inactive
outcome [12]: inactive
outcome [13]: inactive
outcome [14]: inactive
outcome [15]: inactive
outcome [16]: inactive
outcome [17]: inactive
outcome [18]: inactive
outcome [19]: inactive
outcome [20]: inactive

Cc1ccc2ccc3ccc(C)cc3c2c1
outcome [1]: inactive
outcome [2]: inactive
outcome [3]: inactive
outcome [4]: inactive
outcome [5]: inactive
outcome [6]: inactive
outcome [7]: inactive
outcome [8]: inactive
outcome [9]: inactive
AC50 [10]: 8.1 µM (active)
outcome [11]: inactive
outcome [12]: inactive
outcome [13]: inactive
outcome [14]: inactive
outcome [15]: inactive
outcome [16]: inactive
outcome [17]: inactive
outcome [18]: inactive
outcome [19]: inactive
outcome [20]: inactive

CC1=CC(=O)c2ccccc2C1=O
outcome [1]: inactive
outcome [2]: inactive
outcome [3]: inactive
outcome [4]: inactive
outcome [5]: inactive
outcome [6]: inactive
outcome [7]: inactive
outcome [8]: inactive
outcome [9]: inactive
AC50 [10]: 11.1 µM (active)
outcome [11]: inactive
outcome [12]: inactive
outcome [13]: inactive
outcome [15]: inactive
outcome [16]: inactive
outcome [17]: inactive
outcome [18]: inactive
outcome [19]: inactive
outcome [20]: inactive
